Measurements: PubChem BioAssay (EPA / NIEHS)
Active and inactive are the calls of the source. The calls were made as follows: active = hit-call score of the fitted dose curve at least 0.9, where 1 is the maximum; inactive = score below 0.9.

Assays:
[1] = ATG_CMV_CIS: Attagene CIS-FACTORIAL HepG2 Assay for human CMV (Internal Marker) (AID 2282928); conditions: HepG2 CMV promoter reporter, transcription factor profiling; actives raise or lower the signal;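 also: endpoint acts as a background internal control marker rather than a target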
Outline: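 CMV internal-marker background readout in transiently transfected HepG2 cells bearing cis-regulated reporter units. Reporter mRNA is measured 24 h after dosing by RT-PCR and capillary electrophoresis, with bidirectional fitting against DMSO.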

[2] = ATG_DR4_LXR_CIS: Attagene CIS-FACTORIAL HepG2 Assay for human Liver X Receptor (LXR), DR4 submotif (AID 2282929); conditions: HepG2 Attagene DR4 cis-reporter, mRNA transcription; actives raise or lower the signal
Outline: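 HepG2, transient MRTU transfection, cis-element (DR4) promoter; 24 h compound exposure; total RNA → oligo(dT) RT → PCR → 6-FAM primer extension → HpaI cut → CE. Gain/loss vs DMSO, bidirectional fit.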

[3] = ATG_AP_1_CIS: Attagene CIS-FACTORIAL HepG2 Assay for human Activator Protein 1 (AP-1) (AID 2282931); conditions: HepG2 Attagene cis-factorial AP-1 reporter mRNA; actives raise or lower the signal
Outline: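 Transient MRTU transfection of HepG2 → 24 h chemical treatment → RNA isolation, RT-PCR, 6-FAM labelling, HpaI digest → capillary electrophoresis. Fit: bidirectional, DMSO negative control.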

[4] = ATG_AP_2_CIS: Attagene CIS-FACTORIAL HepG2 Assay for human Activator Protein 2 (AP-2) (AID 2282932); conditions: HepG2 AP-2 cis-reporter, Attagene transcription factor profiling; actives raise or lower the signal
Outline: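 Bidirectional curve fitting against DMSO was applied to reporter mRNA signals from HepG2 cells 24 h after dosing. Cis-promoter reporter units, transiently transfected, were read by RT-PCR plus capillary electrophoresis.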

[5] = ATG_BRE_CIS: Attagene CIS-FACTORIAL HepG2 Assay for human Bone Morphogenetic Protein (BMP) Response Element (BRE) (AID 2282933); conditions: HepG2 BMP response element reporter, Attagene transcription factor profiling; actives raise or lower the signal
Outline: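 After a 24 h chemical treatment, transiently transfected HepG2 cells were lysed for RNA; reporter transcripts were quantified by fluorescent RT-PCR and capillary electrophoresis, normalised to DMSO.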

[6] = biological target: Retinoic acid receptor alpha (Homo sapiens) (UniProt P10276); assay: ATG_DR5_RAR_CIS: Attagene CIS-FACTORIAL HepG2 Assay for human Retinoic Acid Receptor Alpha (RARE), DR5 submotif (AID 2282934); conditions: HepG2 Attagene cis-factorial RARE DR5 reporter, mRNA; actives raise or lower the signal;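 as to AC50: reporter responds to endogenous RAR alpha beta and gamma in HepG2 not RARA alone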
Outline: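 HepG2 cells transiently transfected with multiplexed reporter units under cis (DR5 RARE) promoters, so endogenous transcription factor activity is measured. After 24 h compound exposure, reporter mRNA is quantified by RT-PCR with fluorescent labelling and capillary electrophoresis; bidirectional fitting versus DMSO.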

[7] = biological target: Transcription factor E2F1 (Homo sapiens) (UniProt Q01094); assay: ATG_E2F_CIS: Attagene CIS-FACTORIAL HepG2 Assay for human E2F Transcription Factor 1 (AID 2282935); conditions: HepG2 Attagene cis-reporter, E2F reporter RNA transcripts; actives raise or lower the signal
Outline: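 Multiplexed cis-reporter assay: HepG2, transient transfection, 24 h dosing, mRNA quantitation by labeled RT-PCR and CE.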

[8] = ATG_E_Box_CIS: Attagene CIS-FACTORIAL HepG2 Assay for human Enhancer Box (E-box) (AID 2282936); conditions: HepG2 E-box cis-reporter transcription, actives raise or lower the signal
Outline: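 Multiplexed CIS reporter system in transiently transfected HepG2 cells measures native transcription factor activity. Reporter RNA after 24 h exposure is profiled by RT-PCR-capillary electrophoresis.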

[9] = ATG_M_61_CIS: Attagene CIS-FACTORIAL HepG2 Assay for M61 Transcription Factor (Internal Marker) (AID 2282937); conditions: HepG2 Attagene CIS-FACTORIAL M61 internal marker reporter; actives raise or lower the signal
Outline: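 Human liver HepG2, transient MRTU transfection (cis promoter elements), 24 h compound. Total RNA → oligo(dT) RT → PCR → FAM label → HpaI → CE. Internal background marker; bidirectional fitting, DMSO = baseline.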

Measured: AC50

Sequence of Retinoic acid receptor alpha (Homo sapiens) (P10276 whole entry, looked up): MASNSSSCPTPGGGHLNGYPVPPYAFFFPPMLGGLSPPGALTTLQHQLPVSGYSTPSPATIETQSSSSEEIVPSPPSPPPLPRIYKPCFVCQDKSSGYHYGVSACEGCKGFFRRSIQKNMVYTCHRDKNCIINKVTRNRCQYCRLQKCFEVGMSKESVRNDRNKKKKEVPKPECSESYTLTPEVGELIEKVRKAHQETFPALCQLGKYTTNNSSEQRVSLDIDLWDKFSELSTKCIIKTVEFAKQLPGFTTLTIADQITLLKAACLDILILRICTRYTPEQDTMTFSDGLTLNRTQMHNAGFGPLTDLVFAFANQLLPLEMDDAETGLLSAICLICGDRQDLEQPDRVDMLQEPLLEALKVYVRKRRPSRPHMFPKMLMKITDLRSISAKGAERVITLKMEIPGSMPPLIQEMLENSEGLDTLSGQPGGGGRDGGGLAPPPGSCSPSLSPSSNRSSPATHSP
Sequence of Transcription factor E2F1 (Homo sapiens) (Q01094 whole entry, looked up): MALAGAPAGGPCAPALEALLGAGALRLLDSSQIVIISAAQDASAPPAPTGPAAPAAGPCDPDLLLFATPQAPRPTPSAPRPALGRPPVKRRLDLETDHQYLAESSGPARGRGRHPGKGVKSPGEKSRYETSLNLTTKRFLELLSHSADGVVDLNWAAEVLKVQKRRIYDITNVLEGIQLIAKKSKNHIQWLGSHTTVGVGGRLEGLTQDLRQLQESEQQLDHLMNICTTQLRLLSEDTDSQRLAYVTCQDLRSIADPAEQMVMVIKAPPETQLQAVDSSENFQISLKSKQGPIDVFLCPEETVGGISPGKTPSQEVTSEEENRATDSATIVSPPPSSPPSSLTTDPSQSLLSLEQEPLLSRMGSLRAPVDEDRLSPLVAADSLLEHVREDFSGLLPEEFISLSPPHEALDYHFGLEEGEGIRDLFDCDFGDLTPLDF

OCCN(CCO)CCO
inactive: all assays above

c1ccc(-c2cccc(-c3ccccc3)c2)cc1
active: [2] 27.4 µM
not listed: [4] | [8]
inactive: all other assays above

CCCCCCCCCCCCBr
active: [2] 48.2 µM
not listed: [5] | [8]
inactive: all other assays above

O=C(CCl)NCO
not listed: [3]
inactive: all other assays above

Cc1ccccc1OP(=O)(Oc1ccccc1C)Oc1ccccc1C
inactive: [1] | [5] | [6] | [9]
active: [2] 13.9 µM | [7] 69.7 µM

CNC(=O)N(C)c1nc2ccccc2s1
inactive: all assays above

OCCCCO
not listed: [7]
inactive: all other assays above

CCCCCCCCCCCCc1cccc(S(=O)(=O)O)c1
active: [2] 30 µM | [6] 39.8 µM
not listed: [4]
inactive: all other assays above

Cc1cc(C)cc(C)c1
not listed: [4]
inactive: all other assays above

Cc1cc(Cl)ccc1OCCCC(=O)O
not listed: [8]
inactive: all other assays above

Nc1ccc(-c2ccccc2)cc1
inactive: all assays above

CC(C)(C)c1cc([N+](=O)[O-])cc(C(C)(C)C)c1O
active: [1] 1.77 µM | [3] 0.948 µM | [4] 16.3 µM | [6] 2.85 µM
inactive: [2] | [7] | [9]

C=CCc1ccccc1O
not listed: [5] | [7]
inactive: all other assays above

CN(C)CCN(C)C
not listed: [4] | [7]
inactive: all other assays above

O=S1OC[C@@H]2[C@H](CO1)[C@]1(Cl)C(Cl)=C(Cl)[C@@]2(Cl)C1(Cl)Cl (some centres not stated)
active: [1] 100 µM | [2] 27.1 µM | [3] 100 µM
inactive: all other assays above

CC(C)(c1ccc(O)c(-c2ccccc2)c1)c1ccc(O)c(-c2ccccc2)c1
active: [2] 4.85 µM
inactive: all other assays above

Clc1cnc(Oc2ccc(Oc3ncc(Cl)cc3Cl)cc2)c(Cl)c1
inactive: all assays above

OC(c1ccc(Cl)cc1)(c1ccc(Cl)cc1)c1cccnc1
active: [2] 11.1 µM
not listed: [5]
inactive: all other assays above

ClCc1ccccc1Cl
active: [2] 50.6 µM
not listed: [5] | [8]
inactive: all other assays above

O=[N+]([O-])c1c2ccccc2cc2ccccc12
inactive: all assays above

O=C(O)CC(O)(CC(=O)O)C(=O)O
not listed: [3] | [6] | [7]
inactive: all other assays above

N#Cc1cccnc1
not listed: [6]
inactive: all other assays above

COc1ccccc1N
not listed: [3] | [5]
inactive: all other assays above

CN(C)c1ccc(N=O)cc1
active: [1] 7.81 µM | [2] 9.26 µM | [8] 10.3 µM
not listed: [3]
inactive: all other assays above

NNCCO
inactive: all assays above

C=CC(=O)[O][Sn]([CH2]CCC)([CH2]CCC)[CH2]CCC
active: [2] 0.607 µM | [3] 0.128 µM | [5] 0.217 µM | [6] 0.0229 µM
not listed: [8]
inactive: all other assays above

C=CC(=O)NC(C)(C)CC(C)=O
not listed: [4]
inactive: all other assays above

N#Cc1ccccc1Cl
inactive: all assays above

CCCSP(=S)(OCC)Oc1ccc(SC)cc1 (configuration not stated)
not listed: [3] | [4] | [5]
inactive: all other assays above

CCOc1cc(C=O)ccc1O
not listed: [3] | [5]
inactive: all other assays above

CCN(N=O)C(N)=O
not listed: [8]
inactive: all other assays above

CCCCOC(=O)COC(=O)c1ccccc1C(=O)OCCCC
not listed: [7]
inactive: all other assays above

CNC(=O)O/N=C/C(C)(C)S(C)(=O)=O
not listed: [5] | [7]
inactive: all other assays above

CC(C)O.CC(C)O.OCCN(CCO)CCO.OCCN(CCO)CCO.[Ti]
active: [5] 6.97 µM
inactive: all other assays above

CC(C)[N+](=O)[O-]
inactive: all assays above

CCN(CC)C(=O)C(Cl)=C(C)OP(=O)(OC)OC
not listed: [5]
inactive: all other assays above

O=C(NC(=O)c1c(F)cccc1F)Nc1cc(Cl)c(F)c(Cl)c1F
active: [2] 0.512 µM
inactive: all other assays above

CCOP(=S)(OCC)SCS(=O)(=O)C(C)(C)C
active: [2] 29.2 µM
inactive: [1] | [5] | [6] | [7] | [9]

CCNc1nc(NCC)nc(SC)n1
not listed: [7]
inactive: all other assays above
